Screens deposited in PubChem BioAssay by National Center for Advancing Translational Sciences (NCATS).
p53 reactivator: mutant p53 re-activation in reporter cells; hit rate 0.063% among 320,000; Potency, µM (titrated, usually from 92.2 µM), for inactives: at the top dose activity change, positive = activation, most hits filed as activators; H1299 p53-A138V BP100-luciferase reporter, luminescence, 24 h; active = well fitted activation curve with a large enough effect; inconclusive = small, poorly fitted or top-dose-only effect; inactive = no such curve, though single readings can be large or run the other way; also: potency is read from the fitted curve at half-maximal effect; % of control where 0% means no effect; nearly all actives have a fitted effect of over 45% in size
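p53-null H1299 cells stably carrying temperature-sensitive p53-A138V and a BP100-luciferase reporter were pinned with compounds (4-point, 1:5 series) and held 24 hrs at 37 deg C. Luminescence was read 10 min after detection reagent.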
ClpP mod: qHTS Assay for Activators of ClpP; ATP-dependent Clp protease proteolytic subunit (Bacillus subtilis (strain 168)), P80244; purified B. subtilis ClpP, FRET peptide cleavage, 20 min; Potency, µM (doses to about 57.5 µM), inactives show top-dose activity change, negative = active; hit rate 1.9% among 340,000; active = well fitted falling curve with a large enough effect; inconclusive = small, poorly fitted or top-dose-only effect; inactive = no such curve, though single readings can be large or run the other way; also: potency is read from the fitted curve at half-maximal effect; the source files actives as falling curves though it sought activators and does not explain the sign; nearly all actives have a fitted effect of over 65% in size
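Purified B. subtilis ClpP, 10 microg/mL final in Tris/HCl pH8 with KCl, BSA, glycerol and Tween-20, cleaved an Abz/nitrotyrosine-quenched decapeptide. Fluorescence (ex 320, em 430) was read at 0 and 20 min at room temperature. Delta was normalized to 5.8 microM ADEP and DMSO/no-enzyme controls.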
CXXC DNA block: blocks binding of human MLL CXXC domain to DNA; MLL-CXXC / FITC-HOXA9 DNA fluorescence polarization; hit rate 0.037% among 290,000; Q03164; Potency, µM (top dose mostly 115 µM), for the others: top-dose activity change, negative = inhibition, actives largely listed as inhibitors; active = well fitted inhibition curve with a large enough effect in the polarisation, with a control signal flat, not every such curve was filed as active; inconclusive = small, poorly fitted or top-dose-only effect, or effect the other way, or a change in a side signal; inactive = no such curve, though single readings can be large or run the other way; the % refers to the polarisation; also: potency is read from the fitted curve at half-maximal effect
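Purified MLL-CXXC (added from a 7 uM solution) was preincubated 5 min at ambient with pinned compounds in 50 mM Tris-HCl pH 7.5, 50 mM NaCl, 1 mM DTT, 0.05% BSA. Fluorescein-labeled HOX-A9 DNA (50 nM solution) followed, 30 min, then polarization read.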
Menin MLL FP TR: displaces Texas Red mutant MLL peptide from human menin; Menin + Texas Red MLL mutant peptide, fluorescence polarization; O00255; AID 1768; hit rate 0.23% among 270,000; Potency, µM (series often up to 61.6 µM), for inactives: at the highest dose FP activity change, negative = inhibition, actives largely listed as inhibitors; active = well fitted inhibition curve with a large enough effect in the polarisation, with a control signal flat, not every such curve was filed as active; inconclusive = small, poorly fitted or top-dose-only effect, or effect the other way, or a change in a side signal; inactive = no such curve, though single readings can be large or run the other way; the % refers to the polarisation; also: potency is read from the fitted curve at half-maximal effect; % of control where 0% means no effect
Menin MLL FP FL: inhibitors of human menin-MLL interaction, wild-type MLL peptide. 290,000 tested, under 10 active. Fluorescence polarization, fluorescein-MLL peptide displacement from menin. AID 1766. FP activity change, % at 61.4 µM; active = well fitted curve in the direction sought with a large enough effect in the polarisation, not every such curve was filed as active; inconclusive = small, poorly fitted or top-dose-only effect, or effect the other way, or a change in a side signal; inactive = no such curve, though single readings can be large or run the other way; the % refers to the polarisation; also: % of control where 0% means no effect
* hit, by the source's call; ? = inconclusive; . = not tested or not shown; ! = repeats disagree; [ ] = remark or other dose. The sample as a whole holds a higher share of hits than the screen did.

SMILES	p53 reactivator	ClpP mod	CXXC DNA block	Menin MLL FP TR	Menin MLL FP FL
COc1ccc(C(=O)N2CCN(C)C(=O)[C@@H]2C)cc1OC1CCN(C(C)=O)CC1	7.7%	31.6µM*	3.0%	.	.
O=C(N/N=C/c1ccc(O)cc1)NC12CC3CC(CC(C3)C1)C2	9.8%	-1.5%	18.5%	41.0%	9.1
COc1ccc(OC)c(/C=N/NC(=O)CCN2CCN(C(c3ccccc3)c3ccccc3)CC2)c1	10.2%	28.2µM*	19.5%	0.3%	3.2
COc1cc(/C=C/C(=O)NCc2cccnc2)cc(OC)c1OC	-6.5%	25.1µM*	6.7%	3.4%	-0.4
CCN(C(=O)COC(=O)c1ccc(OCc2c(C)noc2C)cc1)c1ccccc1	-8.9%	25.1µM*	-5.7%	.	1.2
CCOc1ccc2noc3c2c1C(=O)c1ccccc1-3	2.5%	-0.2%	?	8.91µM*	?
Cc1cc[n+](CCC2CCCCC2)c2ccccc12	.	4.1%	.	.	.
COc1ccc(Cn2c(-c3ccc(OC)cc3)n[nH]c2=S)cc1	2.1%	.	17.6%	-13.7%	1.8
COc1ccccc1CNC(=O)CCC(=O)N1CC(C)Sc2ccccc21 (stereo not given)	.	-4.1%	.	-27.5%	-2.7
Fc1ccccc1-c1nc(N2CCN(c3cccc(Cl)c3)CC2)c2ccccc2n1	.	31.6µM*	.	.	.
COc1ccc2nc(N3CCOCC3)cc(C)c2c1	29.9%	12.6µM*	-3.6%	0.6%	-0.6
CCOc1ccc(CNC(=O)Cn2ncc3c(=O)oc4ccc(C)cc4c32)cc1	.	-1.6%	.	.	.
O=C(NCCCn1ccnc1)c1cc(-c2ccncc2)nc2ccccc12	2.4%	.	3.0%	6.3%	-1.9
O=C(c1cccs1)N1CCN(c2ccc(F)cc2)CC1	4.4%	-0.2%	-4.0%	.	1.3
CCOC(=O)c1c(NC(=O)c2ccoc2C)sc(C)c1C	-5.5%	8.91µM*	3.9%	3.5%	0.3
COc1cc(OC)c(OC)cc1CNC1CCCCCC1	-16.9%	-0.5%	4.3%	?	-1.4
CCCCc1[nH]c(=O)c(C#N)c2c1CCCC2	-0.5%	25.1µM*	-0.1%	-3.8%	7.2
CC(=O)c1cccc(NC(=O)Nc2sc3nc4n(c(=O)c3c2C)CCC(C)CC4)c1 (stereo not given)	.	-8.9%	.	.	.
Fc1ccc2[nH]c(-c3cccs3)cc2c1	.	11.2µM*	.	.	.
CCOC(=O)c1ccc(CC(=O)c2oc3cc(O)ccc3c2C)o1	21.5%	31.6µM*	-3.5%	12.0%	?
Nc1nc(Nc2ccccc2)nc(N2CCOCC2)c1[N+](=O)[O-]	10.8%	15.8µM*	0.3%	13.6%	3.1
Cc1cn2c(nc(=O)c3cccnc32)s1	5.0%	15.8µM*	9.3%	0.0%	-0.1
Cn1ccnc1SCC(=O)n1c2c(c3ccccc31)CCCC2	-3.4%	31.6µM*	2.0%	-7.6%	-1.4
CCCCOc1ncnc2c1[nH]c1ccccc12	?	17.8µM*	4.5%	11.3%	-0.4
CC1CN(c2cc(-c3ccccc3)c3ccccc3n2)CC(C)O1 (stereo not given)	5.3%	25.1µM*	-1.4%	0.7%	3.0
SMILES	p53 reactivator	ClpP mod	CXXC DNA block	Menin MLL FP TR	Menin MLL FP FL
COc1cc2nc(CCc3nc4cc(OC)c(OC)cc4[nH]3)[nH]c2cc1OC	.	-3.8%	.	.	.
Cc1cc(C)c(C)c(S(=O)(=O)Nc2ccccc2C(=O)NCCCn2ccnc2)c1C	6.3%	35.5µM*	10.5%	33.3%	-1.2
O=C(c1ccccc1)C(I)(I)N1CCOCC1	.	-3.6%	.	.	.
Cc1ccc(N2C(=O)CC(NNc3nc4ccccc4s3)C2=O)cc1C (stereo not given)	14.6%	12.6µM*	-5.1%	?	3.6
CCOc1cc(C2NC(=O)c3c(sc4c3CCN(C)C4)N2)ccc1OC(=O)c1ccccc1Cl (stereo not given)	.	-1.2%	.	.	.
COc1cccc2c(=O)c(C/C=C(/C)Cl)c(C)[nH]c12	0.4%	15.8µM*	11.2%	7.7%	-1.8
COCCCNC(=O)/C(C#N)=C/c1c(N2CCN(c3ccc(OC)cc3)CC2)nc2c(C)cccn2c1=O	-5.0%	0.0%	2.1%	28.2µM*	-29.1
CCc1ccc(C2CC(=O)c3c([nH]c(C(=O)OC4CCC(C)CC4)c3C)C2)cc1 (stereo not given)	.	1.7%	.	.	.
O=C(CCN1C(=O)NC2(CCCC2)C1=O)Nc1ccc(Sc2ccc(Br)cc2)cc1	.	0.1%	.	.	.
COc1ccc(OC)c(-c2oc3ccccc3c(=O)c2O)c1	2.1%	2.2%	10.3%	-14.2%	16.6
Cc1nn(-c2nc3ccccc3s2)c(N)c1-c1ccc(Cl)cc1	?	-2.0%	-0.7%	5.4%	3.8
C=CCc1c(C)nc2c(C(=O)O)cnn2c1C	0.5%	31.6µM*	9.1%	0.2%	2.0
O=C(Nc1cccc2ccccc12)N1CCN(c2ccc(F)cc2)CC1	-2.7%	-24.5%	9.6%	25.5%	-0.9
Cc1ccc(NC(=O)CN2C(=O)COc3ccc(S(=O)(=O)N4CCCCCC4)cc32)c(C)c1	.	0.5%	.	.	.
Cn1c2ccccc2c2c(C(=O)N3CCN(c4ccccn4)CC3)cn(C3CCCC3)c(=O)c21	-4.4%	31.6µM*	1.4%	-2.5%	-0.7
COc1cc(NC(=O)CSCC(=O)Nc2cc(OC)cc(OC)c2)cc(OC)c1	-6.1%	0.6%	0.1%	.	2.5
COc1cc2c(c(OC)c1OC)-c1c(cc3c(c1OC)OCO3)CC(C)C(C)(O)C2OC(=O)c1ccccc1 (stereo not given)	.	.	.	-16.7%	0.3
COc1ccc(NC(=O)CCS(=O)(=O)c2nc(-c3cccs3)cc(C(F)(F)F)n2)cc1OC	.	16.9%	.	.	.
COc1ccc2c(C)cc(N3CCN(c4ccc(F)cc4)CC3)nc2c1	-5.0%	28.2µM*	7.9%	3.4%	7.6
N#C/C(=C\c1c(Cl)cccc1Cl)c1nc2ccccc2o1	2.8%	3.98µM*	14.0%	1.8%	2.6
Oc1nc(Nc2ccc(F)cc2)sc1/C=C1\C=Nc2ccccc21	4.8%	.	24.0%	.	24.9
O=C(Cc1ccc(S(=O)(=O)N2CCOCC2)s1)Nc1ccccc1N1CCOCC1	3.5%	14.1µM*	-6.5%	-0.1%	1.0
COc1ccc(/C=C/C(=O)NCc2cn(C)nc2C)cc1COc1ccc(Cl)cc1Br	-13.2%	14.1µM*	?	11.7%	2.3
Cn1c(=O)[nH]c(=O)c2[nH]c(CO)nc21	.	1.2%	.	.	.
CCOc1ccc(-c2cc(C(=O)N3CCN(C)CC3)c3ccccc3n2)cc1	27.8%	28.2µM*	0.4%	4.0%	3.5
Cc1ccc2c(c1)-c1cc(C)nn1C(c1sccc1C)N2 (stereo not given)	2.2%	15.8µM*	4.7%	-9.8%	0.8
N#CC1(C#N)COC23CCCCC2C1(C#N)C(=N)O3 (stereo not given)	6.7%	?	-20.4%	28.2µM*	?
